Screens as filed in PubChem.
Compounds with a hit are over-represented: about 3.1% of the library has one in this group of screens.
Rin1-Abl PPI inh: blocks binding of human Rin1 to Abl. P00519+Q13671. TR-FRET Rin1/Abl binding, biochemical. inhibition, % at 7.35 µM. actives 0.4% (n = 360,000); in the data active = inhibition above about 5%, passing the limit was not always enough
Target sequence (P00519 whole entry, looked up): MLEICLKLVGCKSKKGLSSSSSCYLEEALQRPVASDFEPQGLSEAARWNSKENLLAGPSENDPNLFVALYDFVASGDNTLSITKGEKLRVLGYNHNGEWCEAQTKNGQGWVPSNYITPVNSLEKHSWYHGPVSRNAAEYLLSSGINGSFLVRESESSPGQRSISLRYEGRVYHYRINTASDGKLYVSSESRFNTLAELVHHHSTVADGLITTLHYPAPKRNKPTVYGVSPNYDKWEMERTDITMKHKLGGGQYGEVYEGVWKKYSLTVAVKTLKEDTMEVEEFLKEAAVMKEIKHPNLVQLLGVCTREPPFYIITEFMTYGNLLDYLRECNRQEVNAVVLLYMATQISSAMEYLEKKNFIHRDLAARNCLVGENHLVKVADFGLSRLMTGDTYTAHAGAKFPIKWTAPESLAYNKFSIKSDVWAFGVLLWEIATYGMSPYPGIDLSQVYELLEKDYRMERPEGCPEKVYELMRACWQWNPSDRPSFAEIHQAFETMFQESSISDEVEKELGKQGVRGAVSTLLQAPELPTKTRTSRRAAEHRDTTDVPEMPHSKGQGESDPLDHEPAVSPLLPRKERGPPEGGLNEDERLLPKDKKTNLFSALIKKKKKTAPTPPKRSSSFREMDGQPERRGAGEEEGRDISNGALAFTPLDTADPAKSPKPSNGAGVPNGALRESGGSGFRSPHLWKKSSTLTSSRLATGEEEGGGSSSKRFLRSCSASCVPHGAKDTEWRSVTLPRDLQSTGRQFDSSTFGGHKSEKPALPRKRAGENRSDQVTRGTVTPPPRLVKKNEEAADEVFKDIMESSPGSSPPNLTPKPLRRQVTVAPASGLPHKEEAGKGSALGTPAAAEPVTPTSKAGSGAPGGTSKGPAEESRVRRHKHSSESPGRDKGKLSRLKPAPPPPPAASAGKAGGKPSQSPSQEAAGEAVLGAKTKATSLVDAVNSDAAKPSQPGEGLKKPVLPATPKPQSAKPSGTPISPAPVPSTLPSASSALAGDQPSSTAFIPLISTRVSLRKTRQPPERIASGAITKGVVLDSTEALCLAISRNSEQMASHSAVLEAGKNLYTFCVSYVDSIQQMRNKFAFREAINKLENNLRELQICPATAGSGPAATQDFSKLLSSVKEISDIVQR
Target sequence (Q13671 whole entry, looked up): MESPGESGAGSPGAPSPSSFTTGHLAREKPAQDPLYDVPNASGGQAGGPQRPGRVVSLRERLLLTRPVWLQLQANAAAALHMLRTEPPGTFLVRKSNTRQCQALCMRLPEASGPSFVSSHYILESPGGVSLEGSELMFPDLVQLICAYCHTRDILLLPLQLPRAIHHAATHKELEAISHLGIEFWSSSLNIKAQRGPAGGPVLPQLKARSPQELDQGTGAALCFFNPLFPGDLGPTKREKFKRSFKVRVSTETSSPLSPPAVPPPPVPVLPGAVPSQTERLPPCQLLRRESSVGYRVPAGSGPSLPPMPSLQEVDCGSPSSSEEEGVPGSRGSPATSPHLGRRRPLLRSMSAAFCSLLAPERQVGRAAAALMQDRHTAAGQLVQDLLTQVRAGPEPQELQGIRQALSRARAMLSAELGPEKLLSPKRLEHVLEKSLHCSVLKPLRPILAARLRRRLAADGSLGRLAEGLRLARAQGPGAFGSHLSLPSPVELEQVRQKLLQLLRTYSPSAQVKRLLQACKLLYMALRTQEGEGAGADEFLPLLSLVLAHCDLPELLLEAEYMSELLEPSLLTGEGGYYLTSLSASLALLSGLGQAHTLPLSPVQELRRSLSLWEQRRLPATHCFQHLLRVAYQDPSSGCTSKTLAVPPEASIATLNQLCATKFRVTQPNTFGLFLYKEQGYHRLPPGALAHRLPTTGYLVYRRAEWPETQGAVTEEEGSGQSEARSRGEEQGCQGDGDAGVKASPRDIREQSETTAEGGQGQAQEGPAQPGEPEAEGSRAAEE
Neddyl block: blocks human cullin neddylation | actives 0.58% (n = 360,000) | TR-FRET cullin neddylation, biochemical | P61081+Q13564 | calls only at 25 µM; in the data active = inhibition above about 36%
UHRF1 MBD2 ctr: human UHRF1 methylated DNA binding inhibitors; Q96T88; UHRF1 binding to methylated oligo, TR-FRET; inhibition, % at 4.4 µM; actives 0.75% (n = 370,000); in the data active = inhibition above about 21%;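 also: UHRF1 SRA domain binding a hemimethylated CpG hairpin DNA probe; 0% = median of test compound wells and 100% = reference inhibitor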
MBD2 inh: blocks human MBD2 binding to methylated DNA; TR-FRET, MBD2 binding to methylated oligonucleotide; actives 0.31% (n = 370,000); inhibition, % at 4.4 µM; Q9UBB5; in the data active = inhibition above about 13%
LEDGF integ inh: blocks HIV-1 LEDGF/p75-dependent DNA integration; TR-FRET IN-LEDGF/p75 DNA integration, Eu/Cy5; inhibition, % at 3.7 µM; actives 0.64% (n = 370,000); AID 743269;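 active = inhibition above the screen-wide mean plus 3 SD, cut at about 13% in these data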;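 also: signal is the Cy5 over europium emission ratio at 671 and 618 nm; 0% = plate median of compound wells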
proKLK7 act: activators of human kallikrein-7 zymogen | actives 0.9% (n = 370,000) | purified proKLK7, EDANS-DABCYL substrate fluorescence; 100% is mature enzyme control, 0% vehicle | P49862 | activation, % at 7 µM;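 active = activation above the mean of all tested compounds plus 3 SD, computed per campaign excluding outliers beyond control limits, cut at about 13% in these data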
proKLK7 act conf: confirmation of human kallikrein-7 zymogen activators | shares compounds with proKLK7 act | purified proKLK7, EDANS-DABCYL substrate fluorescence; scaled: vehicle 0, mature enzyme 100 | activation, % at 7 µM | actives 68% (n = 3,200);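 active = activation, as change over the incubation, above the mean of all tested compounds plus 3 SD, cut at about 13% in these data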
EDANS-DABCYL int: optically interferes with EDANS-DABCYL signal, flagging KLK7 hits. actives 80% (n = 3,200). AID 686952. shares compounds with proKLK7 act. EDANS-DABCYL substrate fluorescence interference, no enzyme, 4 h; solvent 0%, active enzyme control 100%. activation, % at 7 µM;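 active = activation above the all-compound mean plus 3 SD, ignoring values outside control-based bounds, cut at about 4.8% in these data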;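 also: value is the 4 h activation minus the activation read at time zero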
* hit, by the source's call; i = inactive; . = no result given.

SMILES	Rin1-Abl PPI inh	Neddyl block	UHRF1 MBD2 ctr	MBD2 inh	LEDGF integ inh	proKLK7 act	proKLK7 act conf	EDANS-DABCYL int
Cc1cc(N2CCN(C)CC2)nc2ccc(NC(=S)N3CCN(c4ccc(Cl)cc4)CC3)cc12	-1.6	i	-1.0	2.0	-5.1	15.0*	1.8	3.0
CC(=O)N1CC=C2C(C#N)=C(N)C(C#N)(C#N)[C@H](c3ccoc3)[C@H]2C1	-0.3	i	-6.8	-5.3	1.4	16.2*	16.4*	17.1*
CC(C)C[C@H]1COc2cccc(F)c2S(=O)(=O)N1Cc1cn(CCC2OCCCO2)nn1	.	.	-3.1	-2.8	0.1	0.5	.	.
c1ccc(-c2onc(-c3ccco3)c2-c2ccc3[nH]ccc3c2)cc1	2.7	i	1.6	2.1	5.1	-0.1	.	.
Nc1ccc2c(c1)nnn2-c1ccccc1	-6.4	.	-2.4	0.1	-1.2	31.0*	44.5*	44.1*
COc1cccc(Oc2coc3cc(OC(=O)N4CCOCC4)ccc3c2=O)c1	3.3	i	-1.7	-4.4	5.0	-0.1	.	.
N#CC1=C(N)Oc2cc(O)ccc2C1c1ccncc1 (configuration not stated)	-1.7	i	-4.8	-11.3	-0.5	1.0	.	.
Clc1ccc(-c2nc3ccc(Cl)cn3c2Cc2ccccc2)cc1	-7.2	i	12.1	0.7	-3.2	-3.0	.	.
CCc1cc(C(=O)Cc2cnn(-c3ccccc3)c2)c(O)cc1O	-2.3	i	1.0	-7.0	5.1	-11.5	.	.
CCOc1cccc(-c2cnc3cccnn23)c1	-4.3	.	-1.9	-2.2	1.1	41.4*	36.8*	33.5*
COc1ccccc1N1CCN(C(=O)CCNS(=O)(=O)c2cc(Br)cnc2N)CC1	3.0	i	0.0	2.9	-1.9	-0.1	.	.
CCc1ccccc1NC(=O)c1cc(C)nn1-c1ccccc1	.	.	2.0	3.2	-1.7	-0.2	.	.
O=C(OCC(=O)N1CCN(C(=O)c2ccco2)CC1)c1ccccc1OCc1ccc(Cl)cc1	1.7	i	1.1	-3.9	1.0	0.5	.	.
COc1cccc(-n2nnnc2SCC(=O)Nc2ccc(OC)cc2OC)c1	-0.1	i	-0.8	-6.4	-1.3	0.1	.	.
CCOC(=O)C1CC(c2ccccc2)=NNC1=O (configuration not stated)	3.0	i	4.0	1.5	5.8	0.3	.	.
COCCNC(=O)c1cc2cc3ccc(OC)cc3nc2o1	-3.8	.	-10.6	-1.8	-4.2	34.8*	67.3*	78.1*
CCc1cc(=O)oc2c(CN3CCN(C)CC3)c(O)c(Cl)cc12	-0.5	.	-4.7	-0.2	7.0	69.0*	62.3*	69.8*
CCOC(=O)N1CCN(C(=O)c2ccccc2N(Cc2ccccc2)S(=O)(=O)c2ccccc2)CC1	0.4	i	0.5	5.5	-5.5	-0.1	.	.
CN(C)S(=O)(=O)c1ccc(S(=O)(=O)Nc2ccc3c(c2)oc2ccccc23)cc1	-0.1	i	5.2	3.2	-0.2	-0.2	.	.
O=C(Nc1ncc2c(n1)-c1ccccc1OC2)c1ccccc1Cl	-0.2	.	1.3	0.2	1.5	15.7*	-0.4	-2.2
N#C/C(=C\c1ccc(-c2nc3ccccc3s2)o1)C(N)=O	-6.0	i	-5.0	-9.4	-2.2	17.2*	7.4	5.9*
O=C(COC(=O)c1ccc(S(=O)(=O)N2CCCCCC2)cc1)NCc1ccc(Cl)cc1	3.0	i	0.2	0.2	2.8	-0.5	.	.
Cc1cc(=O)oc2cc(OC(=O)CCN3C(=O)c4ccccc4C3=O)ccc12	-1.0	.	-5.5	0.7	5.1	57.5*	427.4*	403.5*
COc1ccc2c(c1)cc1n2CCN=C1NCCO	-3.0	.	1.9	-0.9	-1.4	16.9*	19.9*	26.8*
CC(O)C(C(=O)OCc1ccc([N+](=O)[O-])cc1)N1C(=O)c2ccccc2C1=O (configuration not stated)	-3.4	i	2.4	-0.8	-5.9	-0.4	.	.
CN(C)CCNc1oc(-c2ccccc2F)nc1C#N	-0.3	.	-3.1	1.0	-4.0	57.2*	30.4*	32.5*
